# Reference: article PMC7862700, “An all-to-all approach to the identification of sequence-specific readers for epigenetic DNA modifications on cytosine”
# How the values were obtained:
# Test in all cases: DAPPL (digital affinity profiling via proximity ligation, sequencing); 10 mM Tris-HCl pH 7.5, 50 mM NaCl, 1 mM DTT, 4% glycerol, room temperature, 30 min; GST-TFs on glutathione beads, 16-mer random dsDNA library, 0.1% formaldehyde crosslink after washing; high values mean tight binding
# [1] = target: T1, FEV (Homo sapiens, UniProt Q99581 1-238); conditions: protein: recombinant; tags: N-terminal GST; dsDNA, one strand shown
# T1 sequence: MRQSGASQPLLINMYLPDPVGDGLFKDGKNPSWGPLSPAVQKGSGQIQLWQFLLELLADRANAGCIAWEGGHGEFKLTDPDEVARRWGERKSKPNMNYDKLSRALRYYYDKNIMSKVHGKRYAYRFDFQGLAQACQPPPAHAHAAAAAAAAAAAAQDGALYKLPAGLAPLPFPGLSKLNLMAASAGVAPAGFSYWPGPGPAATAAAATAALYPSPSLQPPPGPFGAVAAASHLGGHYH
# Procedure, shortened: (§1)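 Beads coated with glutathione captured GST-fused human transcription factors that had been expressed in yeast, and the factors were then given DNA barcodes and pooled with a tag-only sample. The pools were incubated with 200 nmole of a random double-stranded 16-mer DNA library in Tris/NaCl/DTT/glycerol buffer for 30 min at room temperature, washed, crosslinked with 0.1% formaldehyde and proximity-ligated with BsaI/T4 ligase at 37 °C for 1 h. PCR amplification and Illumina NextSeq500 sequencing came last. Binding signal is each hexamer's read frequency for a factor divided by its frequency for the tag-only sample.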
# [2] = target: ETV5 (Homo sapiens, UniProt P41161 1-510); conditions: protein: recombinant; tags: N-terminal GST; dsDNA, one strand shown
# Procedure, shortened: as §1
# [3] = target: HSF1 (Homo sapiens, UniProt Q00613 1-529); conditions: protein: recombinant; tags: N-terminal GST; chain copies: 3; dsDNA, one strand shown
# Procedure, shortened: as §1
# [4] = target: T2, SPIC (Homo sapiens, UniProt Q8N5J4 1-248); conditions: protein: recombinant; tags: N-terminal GST; dsDNA, one strand shown
# T2 sequence: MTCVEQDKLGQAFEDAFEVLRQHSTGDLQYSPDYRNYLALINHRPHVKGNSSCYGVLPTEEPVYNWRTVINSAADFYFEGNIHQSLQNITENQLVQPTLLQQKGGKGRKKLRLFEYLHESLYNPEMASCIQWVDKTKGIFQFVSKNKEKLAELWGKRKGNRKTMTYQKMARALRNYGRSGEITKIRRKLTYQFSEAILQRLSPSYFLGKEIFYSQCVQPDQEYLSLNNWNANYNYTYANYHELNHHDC
# Procedure, shortened: as §1
# [5] = target: ELF4 (Homo sapiens, UniProt Q99607 1-663); conditions: protein: recombinant; tags: N-terminal GST; dsDNA, one strand shown
# Procedure, shortened: as §1
# [6] = target: T3, ELK4 (Homo sapiens, UniProt P28324-2 1-405); conditions: protein: recombinant; tags: N-terminal GST; dsDNA, one strand shown
# T3 sequence: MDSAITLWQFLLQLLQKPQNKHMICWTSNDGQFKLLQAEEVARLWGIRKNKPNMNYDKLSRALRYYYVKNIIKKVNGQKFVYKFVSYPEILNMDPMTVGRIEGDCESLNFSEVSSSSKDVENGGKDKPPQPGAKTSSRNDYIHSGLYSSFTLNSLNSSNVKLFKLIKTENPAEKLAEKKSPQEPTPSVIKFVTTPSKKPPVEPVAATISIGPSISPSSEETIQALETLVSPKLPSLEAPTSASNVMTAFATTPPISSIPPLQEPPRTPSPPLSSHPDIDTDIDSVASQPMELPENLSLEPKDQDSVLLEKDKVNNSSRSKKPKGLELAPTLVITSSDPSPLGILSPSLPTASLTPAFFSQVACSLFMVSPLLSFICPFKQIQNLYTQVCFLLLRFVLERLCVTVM
# Procedure, shortened: as §1
# [7] = target: T4, ETV2 (Homo sapiens, UniProt O00321 1-342); conditions: protein: recombinant; tags: N-terminal GST; dsDNA, one strand shown
# T4 sequence: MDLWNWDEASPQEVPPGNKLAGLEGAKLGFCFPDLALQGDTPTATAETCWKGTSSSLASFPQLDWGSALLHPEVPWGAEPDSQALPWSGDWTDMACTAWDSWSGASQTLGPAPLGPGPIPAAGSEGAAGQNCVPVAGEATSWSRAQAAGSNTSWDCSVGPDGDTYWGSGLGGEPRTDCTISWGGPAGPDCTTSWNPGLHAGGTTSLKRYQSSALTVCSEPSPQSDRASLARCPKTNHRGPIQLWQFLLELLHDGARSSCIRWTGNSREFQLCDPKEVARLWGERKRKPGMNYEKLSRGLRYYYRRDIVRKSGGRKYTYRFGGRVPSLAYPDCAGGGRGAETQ
# Procedure, shortened: as §1
# [8] = target: T5, ELF3 (Homo sapiens, UniProt P78545 1-371); conditions: protein: recombinant; tags: N-terminal GST; dsDNA, one strand shown
# T5 sequence: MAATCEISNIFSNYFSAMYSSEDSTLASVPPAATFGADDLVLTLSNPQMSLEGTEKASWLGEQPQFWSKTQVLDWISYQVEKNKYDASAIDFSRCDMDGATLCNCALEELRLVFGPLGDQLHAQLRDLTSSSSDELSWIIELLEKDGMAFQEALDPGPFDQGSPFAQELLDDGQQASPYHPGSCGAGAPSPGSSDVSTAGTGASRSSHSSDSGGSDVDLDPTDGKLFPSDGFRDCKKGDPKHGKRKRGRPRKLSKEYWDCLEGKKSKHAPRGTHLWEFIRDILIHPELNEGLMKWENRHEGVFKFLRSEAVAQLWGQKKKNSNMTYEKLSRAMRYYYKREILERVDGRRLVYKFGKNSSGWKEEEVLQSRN
# Procedure, shortened: as §1
# [9] = target: CRX (Homo sapiens, UniProt O43186 1-299); conditions: protein: recombinant; tags: N-terminal GST; dsDNA, one strand shown
# Procedure, shortened: as §1
# [10] = target: ETV1 (Homo sapiens, UniProt P50549 1-477); conditions: protein: recombinant; tags: N-terminal GST; dsDNA, one strand shown
# Procedure, shortened: as §1
# [11] = target: T6, ERF (Homo sapiens, UniProt P50548 1-548); conditions: protein: recombinant; tags: N-terminal GST; dsDNA, one strand shown
# T6 sequence: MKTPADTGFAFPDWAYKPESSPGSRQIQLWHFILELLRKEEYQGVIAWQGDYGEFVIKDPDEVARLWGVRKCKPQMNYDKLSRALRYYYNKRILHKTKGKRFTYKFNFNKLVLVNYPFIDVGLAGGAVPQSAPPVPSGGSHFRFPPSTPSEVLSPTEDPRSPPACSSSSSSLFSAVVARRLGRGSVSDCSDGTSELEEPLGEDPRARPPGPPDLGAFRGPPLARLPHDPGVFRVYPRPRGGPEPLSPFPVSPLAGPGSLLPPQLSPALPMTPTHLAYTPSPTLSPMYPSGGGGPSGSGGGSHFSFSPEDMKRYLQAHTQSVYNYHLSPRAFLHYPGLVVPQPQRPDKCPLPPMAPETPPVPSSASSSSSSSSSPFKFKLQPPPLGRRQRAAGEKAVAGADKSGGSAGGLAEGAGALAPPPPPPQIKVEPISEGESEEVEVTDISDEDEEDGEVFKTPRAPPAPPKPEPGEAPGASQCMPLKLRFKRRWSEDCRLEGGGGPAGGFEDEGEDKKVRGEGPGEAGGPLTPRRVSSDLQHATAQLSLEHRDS
# Procedure, shortened: as §1
# [12] = target: T7, ETV3L (Homo sapiens, UniProt Q6ZN32 1-361); conditions: protein: recombinant; tags: N-terminal GST; dsDNA, one strand shown
# T7 sequence: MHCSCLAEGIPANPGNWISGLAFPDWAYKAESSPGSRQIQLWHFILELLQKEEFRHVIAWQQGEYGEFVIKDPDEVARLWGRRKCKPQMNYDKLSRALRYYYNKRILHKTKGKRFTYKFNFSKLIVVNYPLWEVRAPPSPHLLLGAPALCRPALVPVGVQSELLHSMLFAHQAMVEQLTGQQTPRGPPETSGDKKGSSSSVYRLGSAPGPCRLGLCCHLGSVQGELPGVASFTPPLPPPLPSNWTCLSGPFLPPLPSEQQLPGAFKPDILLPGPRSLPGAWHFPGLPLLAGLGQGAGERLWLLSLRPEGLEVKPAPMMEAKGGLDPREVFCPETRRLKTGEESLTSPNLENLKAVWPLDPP
# Procedure, shortened: as §1
# [13] = target: T8, ETS2 (Homo sapiens, UniProt P15036 1-469); conditions: protein: recombinant; tags: N-terminal GST; dsDNA, one strand shown
# T8 sequence: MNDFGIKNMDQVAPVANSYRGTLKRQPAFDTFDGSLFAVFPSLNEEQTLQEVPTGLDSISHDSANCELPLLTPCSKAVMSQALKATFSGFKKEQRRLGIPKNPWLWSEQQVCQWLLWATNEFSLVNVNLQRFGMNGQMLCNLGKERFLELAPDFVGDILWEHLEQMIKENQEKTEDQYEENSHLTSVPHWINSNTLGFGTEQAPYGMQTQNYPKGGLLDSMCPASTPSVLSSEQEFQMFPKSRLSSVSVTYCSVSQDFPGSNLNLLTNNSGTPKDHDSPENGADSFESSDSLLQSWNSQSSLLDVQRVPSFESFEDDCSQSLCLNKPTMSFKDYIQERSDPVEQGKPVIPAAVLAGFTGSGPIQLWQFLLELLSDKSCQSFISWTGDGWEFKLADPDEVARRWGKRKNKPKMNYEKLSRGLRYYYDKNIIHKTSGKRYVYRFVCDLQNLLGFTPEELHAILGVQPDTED
# Procedure, shortened: as §1
# [14] = target: T9, SPDEF (Homo sapiens, UniProt O95238 1-335); conditions: protein: recombinant; tags: N-terminal GST; dsDNA, one strand shown
# T9 sequence: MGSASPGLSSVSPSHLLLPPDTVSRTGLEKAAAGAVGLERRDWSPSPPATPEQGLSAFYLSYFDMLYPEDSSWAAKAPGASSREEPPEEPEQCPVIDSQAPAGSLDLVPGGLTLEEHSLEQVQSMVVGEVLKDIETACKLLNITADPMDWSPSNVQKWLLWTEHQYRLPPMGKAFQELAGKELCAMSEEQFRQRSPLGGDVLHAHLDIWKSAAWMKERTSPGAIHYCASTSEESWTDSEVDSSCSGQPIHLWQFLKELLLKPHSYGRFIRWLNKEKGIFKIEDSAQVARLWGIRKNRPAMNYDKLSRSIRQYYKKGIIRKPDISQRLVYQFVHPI
# Procedure, shortened: as §1
# [15] = target: T10, ETV7 (Homo sapiens, UniProt Q9Y603 1-341); conditions: protein: recombinant; tags: N-terminal GST; dsDNA, one strand shown
# T10 sequence: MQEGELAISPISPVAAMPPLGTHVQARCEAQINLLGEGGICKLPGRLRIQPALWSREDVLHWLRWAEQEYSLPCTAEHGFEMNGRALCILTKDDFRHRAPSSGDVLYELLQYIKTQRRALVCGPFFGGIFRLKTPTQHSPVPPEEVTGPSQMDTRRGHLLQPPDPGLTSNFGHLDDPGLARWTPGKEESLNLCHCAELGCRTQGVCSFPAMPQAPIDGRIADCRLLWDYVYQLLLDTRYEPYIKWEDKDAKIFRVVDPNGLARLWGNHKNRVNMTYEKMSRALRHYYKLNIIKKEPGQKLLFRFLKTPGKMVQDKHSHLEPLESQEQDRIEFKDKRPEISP
# Procedure, shortened: as §1
# [16] = target: T11, ELF5 (Homo sapiens, UniProt Q9UKW6-2 1-255); conditions: protein: recombinant; tags: N-terminal GST; dsDNA, one strand shown
# T11 sequence: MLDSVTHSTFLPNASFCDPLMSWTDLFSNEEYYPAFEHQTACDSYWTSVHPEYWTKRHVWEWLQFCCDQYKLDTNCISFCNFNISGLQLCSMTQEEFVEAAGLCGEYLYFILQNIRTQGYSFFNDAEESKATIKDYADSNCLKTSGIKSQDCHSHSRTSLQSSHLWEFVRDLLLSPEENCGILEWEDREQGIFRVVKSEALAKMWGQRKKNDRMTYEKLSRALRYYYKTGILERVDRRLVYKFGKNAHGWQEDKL
# Procedure, shortened: as §1
# [17] = target: T12, ETV3 (Homo sapiens, UniProt P41162-2 1-143); conditions: protein: recombinant; tags: N-terminal GST; dsDNA, one strand shown
# T12 sequence: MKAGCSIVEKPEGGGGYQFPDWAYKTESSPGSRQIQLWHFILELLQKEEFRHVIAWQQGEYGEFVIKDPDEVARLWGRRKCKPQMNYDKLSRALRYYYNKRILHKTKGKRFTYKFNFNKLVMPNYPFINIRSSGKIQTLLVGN
# Procedure, shortened: as §1
# [18] = target: ETV6 (Homo sapiens, UniProt P41212 1-452); conditions: protein: recombinant; tags: N-terminal GST; dsDNA, one strand shown
# Procedure, shortened: as §1
# HSF1, sequence (Q00613 whole entry): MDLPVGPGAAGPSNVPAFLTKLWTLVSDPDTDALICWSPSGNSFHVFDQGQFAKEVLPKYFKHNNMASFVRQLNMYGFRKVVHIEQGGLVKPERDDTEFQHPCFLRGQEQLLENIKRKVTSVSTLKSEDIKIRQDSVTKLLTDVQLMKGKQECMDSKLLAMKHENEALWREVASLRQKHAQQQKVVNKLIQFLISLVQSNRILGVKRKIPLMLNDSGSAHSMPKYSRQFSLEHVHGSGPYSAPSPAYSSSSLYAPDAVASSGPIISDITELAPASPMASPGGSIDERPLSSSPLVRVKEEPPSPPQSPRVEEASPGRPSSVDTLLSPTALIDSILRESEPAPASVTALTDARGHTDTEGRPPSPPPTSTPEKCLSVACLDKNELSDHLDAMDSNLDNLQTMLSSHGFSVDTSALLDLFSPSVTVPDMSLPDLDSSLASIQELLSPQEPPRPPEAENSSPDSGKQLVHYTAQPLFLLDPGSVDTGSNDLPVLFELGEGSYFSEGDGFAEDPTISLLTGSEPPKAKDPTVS
# ETV5, sequence (P41161 whole entry): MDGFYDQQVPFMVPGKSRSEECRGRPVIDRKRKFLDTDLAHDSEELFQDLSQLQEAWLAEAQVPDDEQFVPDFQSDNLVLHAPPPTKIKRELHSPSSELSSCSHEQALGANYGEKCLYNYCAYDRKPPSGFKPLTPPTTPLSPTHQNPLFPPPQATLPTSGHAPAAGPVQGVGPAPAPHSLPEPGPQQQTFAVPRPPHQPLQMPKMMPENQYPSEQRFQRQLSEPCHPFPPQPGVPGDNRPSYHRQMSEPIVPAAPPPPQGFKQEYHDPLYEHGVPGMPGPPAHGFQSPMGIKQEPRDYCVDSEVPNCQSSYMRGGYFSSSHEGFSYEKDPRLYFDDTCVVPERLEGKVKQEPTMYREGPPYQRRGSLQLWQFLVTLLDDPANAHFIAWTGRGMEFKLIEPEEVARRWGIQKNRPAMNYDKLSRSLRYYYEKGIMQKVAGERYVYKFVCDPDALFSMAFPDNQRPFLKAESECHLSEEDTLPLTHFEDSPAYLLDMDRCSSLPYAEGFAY
# ETV6, sequence (P41212 whole entry): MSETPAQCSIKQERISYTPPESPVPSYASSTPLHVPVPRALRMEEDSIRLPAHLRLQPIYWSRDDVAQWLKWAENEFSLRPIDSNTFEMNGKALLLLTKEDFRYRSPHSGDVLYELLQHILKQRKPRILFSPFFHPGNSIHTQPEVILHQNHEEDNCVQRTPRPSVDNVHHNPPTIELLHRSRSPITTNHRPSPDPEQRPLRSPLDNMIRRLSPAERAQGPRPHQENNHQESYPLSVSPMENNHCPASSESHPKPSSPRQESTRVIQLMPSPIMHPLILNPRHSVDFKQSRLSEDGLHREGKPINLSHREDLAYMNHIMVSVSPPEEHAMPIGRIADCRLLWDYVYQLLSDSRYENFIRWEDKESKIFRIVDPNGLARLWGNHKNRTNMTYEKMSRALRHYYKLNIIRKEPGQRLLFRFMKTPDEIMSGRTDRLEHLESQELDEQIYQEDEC
# ETV1, sequence (P50549 whole entry): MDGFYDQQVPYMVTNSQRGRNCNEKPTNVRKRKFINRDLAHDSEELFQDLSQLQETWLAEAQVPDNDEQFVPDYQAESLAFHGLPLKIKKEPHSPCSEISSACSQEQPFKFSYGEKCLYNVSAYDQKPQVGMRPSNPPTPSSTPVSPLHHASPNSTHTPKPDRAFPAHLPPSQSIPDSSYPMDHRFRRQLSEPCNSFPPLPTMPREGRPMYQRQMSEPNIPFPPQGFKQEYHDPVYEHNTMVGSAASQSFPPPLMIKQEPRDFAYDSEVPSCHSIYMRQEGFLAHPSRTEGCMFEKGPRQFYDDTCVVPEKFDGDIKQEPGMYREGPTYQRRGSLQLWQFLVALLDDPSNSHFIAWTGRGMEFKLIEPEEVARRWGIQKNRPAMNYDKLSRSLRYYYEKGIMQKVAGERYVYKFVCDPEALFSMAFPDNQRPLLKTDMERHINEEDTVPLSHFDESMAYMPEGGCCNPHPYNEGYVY
# CRX, sequence (O43186 whole entry): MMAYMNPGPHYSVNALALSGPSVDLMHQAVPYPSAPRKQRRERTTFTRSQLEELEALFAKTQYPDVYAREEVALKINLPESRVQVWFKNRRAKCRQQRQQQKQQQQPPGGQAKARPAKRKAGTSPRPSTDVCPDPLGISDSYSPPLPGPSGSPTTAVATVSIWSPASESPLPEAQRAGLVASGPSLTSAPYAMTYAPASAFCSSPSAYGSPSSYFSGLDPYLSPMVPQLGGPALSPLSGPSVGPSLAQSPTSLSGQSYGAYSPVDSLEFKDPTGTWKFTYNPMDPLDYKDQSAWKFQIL
# ELF4, sequence (Q99607 whole entry): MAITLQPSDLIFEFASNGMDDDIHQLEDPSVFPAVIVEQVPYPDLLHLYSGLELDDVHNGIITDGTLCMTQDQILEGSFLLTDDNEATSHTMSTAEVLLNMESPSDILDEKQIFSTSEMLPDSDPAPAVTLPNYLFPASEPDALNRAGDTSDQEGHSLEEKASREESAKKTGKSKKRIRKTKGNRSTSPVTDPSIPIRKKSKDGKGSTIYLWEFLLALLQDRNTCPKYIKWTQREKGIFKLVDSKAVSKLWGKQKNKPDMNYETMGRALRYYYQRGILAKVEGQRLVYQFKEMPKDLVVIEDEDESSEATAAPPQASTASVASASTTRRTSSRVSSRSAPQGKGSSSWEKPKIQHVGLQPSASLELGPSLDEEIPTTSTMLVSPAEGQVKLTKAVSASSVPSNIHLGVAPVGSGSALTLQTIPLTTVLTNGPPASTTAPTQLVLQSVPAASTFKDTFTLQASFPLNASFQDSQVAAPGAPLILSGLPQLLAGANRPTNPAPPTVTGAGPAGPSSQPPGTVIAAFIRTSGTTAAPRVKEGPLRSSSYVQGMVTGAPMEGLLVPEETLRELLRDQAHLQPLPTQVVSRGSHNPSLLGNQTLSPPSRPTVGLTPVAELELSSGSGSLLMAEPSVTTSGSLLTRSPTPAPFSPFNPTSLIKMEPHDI
sequence,measurement,setting,value
CTGATC,binding signal,[1],"1.31 fold enrichment (6-mer frequency, TF over GST control)"
same,binding signal,[2],"1.29 fold enrichment (6-mer frequency, TF over GST control)"
same,binding signal,[3],"1.53 fold enrichment (6-mer frequency, TF over GST control)"
same,binding signal,[4],"1.57 fold enrichment (6-mer frequency, TF over GST control)"
same,binding signal,[5],"1.41 fold enrichment (6-mer frequency, TF over GST control)"
same,binding signal,[6],"1.39 fold enrichment (6-mer frequency, TF over GST control)"
same,binding signal,[7],"1.13 fold enrichment (6-mer frequency, TF over GST control)"
same,binding signal,[8],"1.25 fold enrichment (6-mer frequency, TF over GST control)"
same,binding signal,[9],"1.95 fold enrichment (6-mer frequency, TF over GST control)"
same,binding signal,[10],"1.43 fold enrichment (6-mer frequency, TF over GST control)"
same,binding signal,[11],"1.52 fold enrichment (6-mer frequency, TF over GST control)"
same,binding signal,[12],"1.36 fold enrichment (6-mer frequency, TF over GST control)"
same,binding signal,[13],"1.42 fold enrichment (6-mer frequency, TF over GST control)"
same,binding signal,[14],"1.33 fold enrichment (6-mer frequency, TF over GST control)"
same,binding signal,[15],"1.35 fold enrichment (6-mer frequency, TF over GST control)"
same,binding signal,[16],"1.32 fold enrichment (6-mer frequency, TF over GST control)"
same,binding signal,[17],"1.36 fold enrichment (6-mer frequency, TF over GST control)"
same,binding signal,[18],"1.23 fold enrichment (6-mer frequency, TF over GST control)"
